Inconclusive results are not listed. Activity calls are given as the source filed them. Rule for the calls: active = hit-call score of the fitted dose curve at least 0.9, where 1 is the maximum; inconclusive = response in the unintended direction; inactive = score below 0.9.

Experiment [1] in a line: TOX21_p53_BLA_p2_viability: Viability Assessment in the Tox21 HCT-116 p53 Agonism Beta-lactamase Assay, Phase 2 (AID 2283591).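 Note: compound exposure lasted 16 h at 37 °C; actives lower the ATP signal meaning cytotoxicity.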 The essentials: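 Cytotoxicity readout: CellTiter-Glo ATP luminescence, 30 min at room temperature, after the beta-lactamase read. Cells were HCT116 exposed 16 h at 37C to compounds pin-transferred at 217-fold dilution from DMSO stocks.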
Experiment [2] is described as follows: TOX21_p53_BLA_p3_viability: Viability Assessment in the Tox21 HCT-116 p53 Agonism Beta-lactamase Assay, Phase 3 (AID 2283593).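 Note: cells exposed to compound for 16 h before reading.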 The procedure, abridged:
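Cellular ATP was quantified by CellTiter-Glo luminescence, read after 30 min at room temperature. Beforehand, HCT116 cells (4000/well) received compound 5 h post-seeding, 217-fold diluted from DMSO, then incubated 16 h at 37C.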

A short description of experiment [3]: TOX21_p53_BLA_p4_viability: Viability Assessment in the Tox21 HCT-116 p53 Agonism Beta-lactamase Assay, Phase 4 (AID 2283597).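 Note: hits lower the luminescence signal meaning cytotoxicity.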 The essentials:
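Cytotoxicity as reduced cellular ATP (CellTiter-Glo luminescence, 30 min room temperature), measured in the same wells following the CCF4 FRET p53 reading. Human HCT-116 cells received compounds in DMSO (217-fold dilution) for 16 h.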

A short description of experiment [4]: TOX21_p53_BLA_p5_viability: Viability Assessment in the Tox21 HCT-116 p53 Agonism Beta-lactamase Assay, Phase 5 (AID 2283600). The procedure, abridged: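 Viability came from CellTiter-Glo ATP luminescence, read after 30 min at room temperature. Before this, HCT-116 p53-bla cells (4000/well) had 16 hours of compound exposure at 37C, with DMSO stocks diluted 217-fold on transfer.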

In experiment [5] the target is Cellular tumor antigen p53 (Homo sapiens) (UniProt P04637). Kind of experiment: TOX21_p53_BLA_p4_ratio: Tox21 HCT-116 p53 Agonism Beta-lactamase Assay, Ratio, Phase 4 (AID 2283601). The essentials:
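Signal is the blue/green (460nm/530nm) ratio of cleaved versus uncleaved CCF4-AM substrate, read after 2 h substrate loading. Cells were HCT116 carrying the p53-responsive beta-lactamase reporter, dosed 16 h at 37C, 5% CO2; CellTiter-Glo measured in parallel.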

A short description of experiment [6]: Tanguay_ZF_120hpf_YSE_legacy: (Legacy) Oregon State University Tanguay Lab 120 Hour Post-fertilization zebrafish Assay for Yolk Sac Edema (AID 2283634). The essentials: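 Presence or absence of yolk sac edema was recorded at 120 hpf in surviving larvae. These were wild-type Tropical 5D embryos, chorion removed at 4 hpf, held in static exposure at 28C from 6 hpf with 0.64% DMSO vehicle.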

Experiment [7] is described as follows: Tanguay_ZF_120hpf_AXIS_legacy: (Legacy) Oregon State University Tanguay Lab 120 Hour Post-fertilization zebrafish Assay for Body Axis Malformation (AID 2283635).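 For AC50: potency for an increased fraction of larvae scored with body axis malformation.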 The procedure, abridged:
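Binary scoring of axis defects at 120 hpf under brightfield, fitted positive versus DMSO. Tropical 5D embryos, chorion removed by pronase at 4 hpf, were singly exposed in sealed, dark plates at 28C from 6 hpf; DMSO 0.64% final.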

Experiment [8] can be described thus: Tanguay_ZF_120hpf_EYE_legacy: (Legacy) Oregon State University Tanguay Lab 120 Hour Post-fertilization zebrafish Assay for Eye Malformation (AID 2283636).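 Note: binary presence or absence of eye malformation scored by brightfield in 120 hpf larvae.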 The essentials: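 Binary brightfield scoring of eye defects at 120 hpf after static exposure from 6 hpf of single pronase-dechorionated wild-type embryos (28C, 0.64% DMSO). Non-mortality endpoints omitted where embryos died; fit vs DMSO.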

Experiment [9] in a line: Tanguay_ZF_120hpf_JAW_legacy: (Legacy) Oregon State University Tanguay Lab 120 Hour Post-fertilization zebrafish Assay for Jaw Malformation (AID 2283638). The procedure, abridged:
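Binary jaw-malformation call at 120 hpf by brightfield microscopy. Embryos (Tropical 5D strain, chorion removed at 4 hpf) were dosed statically at 6 hpf, one per well, at 28C with 0.64% DMSO. Embryos that died were not scored.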

Experiment [10] in a line: Tanguay_ZF_120hpf_OTIC_legacy: (Legacy) Oregon State University Tanguay Lab 120 Hour Post-fertilization zebrafish Assay for Otic Vesicle Malformation (AID 2283639). The procedure, abridged: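 Binary scoring of otic vesicle defects at 120 hpf in zebrafish (Tropical 5D) held under static exposure at 28C, sealed and shaded, with final DMSO 0.64%. Embryos dying by 24 or 120 hpf excluded; fitted positively against DMSO.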

Experiment [11] can be described thus: Tanguay_ZF_120hpf_PE_legacy: (Legacy) Oregon State University Tanguay Lab 120 Hour Post-fertilization zebrafish Assay for Pericardial Edema (AID 2283640).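 For AC50: potency for increased incidence of pericardial edema versus DMSO baseline.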 The essentials: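 Scoring was binary, by brightfield microscopy at 120 hpf, and skipped where mortality occurred. Wild-type embryos were kept under sealed, foil-covered static exposure at 28C in 0.64% (vol/vol) DMSO.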

Experiment [12] in a line: Tanguay_ZF_120hpf_SOMI_legacy: (Legacy) Oregon State University Tanguay Lab 120 Hour Post-fertilization zebrafish Assay for Somite Malformation (AID 2283647). The essentials:
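Binary somite-defect scoring at 120 hpf, omitted for embryos that died, in wild-type (Tropical 5D) zebrafish with chorion removed by pronase at 4 hpf; static exposure began 6 hpf, single embryos per well, 28C, 0.64% DMSO; fitted positive versus DMSO.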

Experiment [13] is described as follows: Tanguay_ZF_120hpf_PFIN_legacy: (Legacy) Oregon State University Tanguay Lab 120 Hour Post-fertilization zebrafish Assay for Pectoral Fin Malformation (AID 2283648).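 Note: each larva judged yes or no for fin defect by brightfield with dead larvae skipped.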 The procedure, abridged:
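Pectoral fin malformation was recorded as a binary endpoint at 120 hpf in wild-type Tropical 5D larvae, which had been dechorionated and exposed statically from 6 hpf at 28C in 0.64% DMSO. Dead embryos were excluded.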

Experiment [14] in a line: Tanguay_ZF_120hpf_CFIN_legacy: (Legacy) Oregon State University Tanguay Lab 120 Hour Post-fertilization zebrafish Assay for Caudal Fin Malformation (AID 2283649). The procedure, abridged: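 Binary brightfield scoring of caudal fin defects at 120 hpf after static, light-shielded exposure at 28C from 6 hpf. Tropical 5D embryos, chorion removed with pronase at 4 hpf, final DMSO 0.64%.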

Experiment [15] concerns the target Cellular tumor antigen p53 (Homo sapiens) (UniProt P04637). Kind of experiment: TOX21_p53_BLA_p3_ratio: Tox21 HCT-116 p53 Agonism Beta-lactamase Assay, Ratio, Phase 3 (AID 2283596). The essentials:
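Cells were seeded at 4000/well, rested 5 h at 37C, then dosed with DMSO compound solutions (217-fold dilution) for 16 h. CCF4-AM substrate was loaded for 2 h at room temperature, and the 460/530 nm emission ratio was fitted for gain of signal versus DMSO.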

The target is the same in experiment [16]. Kind of experiment: TOX21_p53_BLA_p5_ratio: Tox21 HCT-116 p53 Agonism Beta-lactamase Assay, Ratio, Phase 5 (AID 2283599). The procedure, abridged: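 Beta-lactamase reporter ratio (blue 460 nm over green 530 nm, 405 nm excitation) after 2 h CCF4-AM loading, in HCT-116 cells exposed 16 h at 37 C to compounds pinned at 217-fold dilution. Increases relative to DMSO baseline scored.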

Experiment [17] in a line: Tanguay_ZF_120hpf_MORT_legacy: (Legacy) Oregon State University Tanguay Lab 120 Hour Post-fertilization zebrafish Assay for Mortality (AID 2283633). The essentials: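 Static waterborne exposure from 6 to 120 hpf at 28C of single dechorionated wild-type (5D) embryos per well, 0.64% DMSO final. Death recorded present/absent by brightfield at 24 and 120 hpf.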
Experiment [18] can be described thus: Tanguay_ZF_120hpf_BRAI_legacy: (Legacy) Oregon State University Tanguay Lab 120 Hour Post-fertilization zebrafish Assay for Brain Malformation (AID 2283641). The procedure, abridged:
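Binary brightfield scoring of brain malformation at 120 hpf in Tropical 5D larvae held under static exposure at 28C (0.64% v/v DMSO), non-mortality endpoints skipped if dead. Positive control: 5uM trimethyltin chloride; fit versus DMSO.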

A short description of experiment [19]: Tanguay_ZF_120hpf_SNOU_legacy: (Legacy) Oregon State University Tanguay Lab 120 Hour Post-fertilization zebrafish Assay for Snout Malformation (AID 2283637). The essentials: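 Binary snout-malformation call at 120 hpf in wild-type 5D embryos, chorion removed by pronase, under static exposure from 6 hpf at 28C (0.64% DMSO). Embryos dying by 24 or 120 hpf excluded.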

Sequence of Cellular tumor antigen p53 (Homo sapiens) (P04637 whole entry, looked up): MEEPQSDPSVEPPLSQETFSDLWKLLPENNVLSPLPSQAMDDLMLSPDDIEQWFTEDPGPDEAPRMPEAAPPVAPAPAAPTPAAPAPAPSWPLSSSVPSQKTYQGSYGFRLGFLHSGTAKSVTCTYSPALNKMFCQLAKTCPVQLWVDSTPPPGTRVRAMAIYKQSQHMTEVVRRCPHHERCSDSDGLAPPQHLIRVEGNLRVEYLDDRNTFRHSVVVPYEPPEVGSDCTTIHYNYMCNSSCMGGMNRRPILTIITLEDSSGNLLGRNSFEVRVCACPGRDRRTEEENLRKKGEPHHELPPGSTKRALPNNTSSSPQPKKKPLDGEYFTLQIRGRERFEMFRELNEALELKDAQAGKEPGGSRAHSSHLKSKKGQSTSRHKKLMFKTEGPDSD

Turning to `O=C(Oc1ccc(Br)cc1)N1CCN2CCC1CC2`, the result in experiment [1], in experiment [2], in experiment [3], in [4], in experiment [5] and in [6] was inactive. For the same compound, the compound was called inactive in experiment [8], in [9], in experiment [10], in experiment [12], in [13] and in experiment [14]. Also, the AC50 (in general, the concentration giving half of the maximal activity seen) was 38.3 µM (active) in experiment [7] and 9.47 µM (active) in [11].

With `CC(C)N(Cc1ccccc1)C(=O)C(C)(C)C`, the result in experiment [2], in experiment [15], in [16], in experiment [5], in experiment [17] and in experiment [6] was inactive. Besides, the outcome in experiment [7], in [8], in experiment [9], in [10], in experiment [11] and in [18] was inactive. Further, the compound was classed as inactive in experiment [12], in experiment [13] and in experiment [14].

Regarding `OCCOCCO`, the compound was classed as inactive in experiment [17], in [6], in experiment [7], in [8], in experiment [9] and in [10]. Also, the compound was called inactive in experiment [11], in [12], in experiment [13] and in experiment [14].

Regarding `OCCCl`, the outcome in experiment [2], in experiment [15], in experiment [17], in experiment [6], in [7] and in experiment [8] was inactive. Also, the call in experiment [19], in experiment [9], in experiment [10], in experiment [11], in experiment [18] and in experiment [12] was inactive. Further, the outcome in experiment [13] and in [14] was inactive.

Turning to `N#CC(Br)(Br)C(N)=O`, the result in experiment [2], in [15], in [4], in experiment [5], in experiment [6] and in experiment [7] was inactive. Besides, the compound was classed as inactive in experiment [8], in [9], in [10], in experiment [11], in experiment [18] and in [12]. For the same compound, the outcome in experiment [13] and in experiment [14] was inactive. For the same compound, the AC50 in experiment [3] is 70.2 µM (active).

Regarding `Nc1ccc(Cc2ccc(N)cc2)cc1`, the result in experiment [1], in experiment [15], in experiment [3], in experiment [16], in experiment [4] and in experiment [5] was inactive. In addition, the compound was called inactive in experiment [17], in [6], in experiment [7], in experiment [8], in [9] and in [10]. Moreover, the compound was called inactive in experiment [11], in experiment [12], in experiment [13] and in [14].

As to `c1ccc(NNc2ccccc2)cc1`, the call in experiment [1], in experiment [15], in [16], in experiment [5], in experiment [17] and in experiment [6] was inactive. Further, the compound was called inactive in experiment [8], in experiment [10], in experiment [11], in experiment [12] and in [14].

`CCCCCCCCCCCCCN1CC(C)OC(C)C1` (stereo not drawn): the call in [2], in [15], in experiment [5], in experiment [17], in experiment [6] and in experiment [7] was inactive. Also, the compound was called inactive in [8], in experiment [9], in experiment [10], in [11], in experiment [12] and in [13]. Further, the call in experiment [14] was inactive.

Take `CCCCCOC(=O)c1ccccc1C(=O)OCCCCC`: the result in experiment [1], in [15], in [3], in experiment [16], in experiment [5] and in experiment [17] was inactive. Moreover, the compound was classed as inactive in experiment [6], in [7], in experiment [8], in [9], in [10] and in [11]. Besides, the call in experiment [18], in experiment [12] and in [13] was inactive.

These data come from PubChem BioAssay (EPA / NIEHS).
